# “And” between values parts separate entries of the source, which are not always exact repeats. Identical values can stand only once. The source made the active and inactive calls. Unless noted, no rule for the calls is given here.
# Tests used:
# [1] = HepG2 liver cancer cell viability effects, profiling panel, resazurin fluorescence, 24 h, PK04 Diversity Set (AID 1172); settings: higher = more signal; also: test concentration not given here
# [2] = basal S. cerevisiae growth modulation, no modifier, primary screen, OD600, strain BY4716, 24 h, basal condition (AID 1173); settings: OD600, 24 h, higher = more signal, called active from +8 up or from −8 down
# [3] = MM1S myeloma cell viability, profiling panel, resazurin fluorescence, basal, 24 h, PK04 Diversity Set (AID 1174); settings: higher = more signal, called active from +8 up or from −8 down;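 also: MM1S multiple myeloma cell line; test concentration not given here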
# [4] = target: Dihydroorotate dehydrogenase (quinone), mitochondrial (Plasmodium falciparum (isolate 3D7)) (UniProt Q08210); assay: PfDHODH enzyme inhibitors, primary screen, biochemical, C-terminal His tag, absorbance 600 nm (AID 1175); settings: DCIP absorbance 600 nm, higher = more signal, called active from +8 up or from −8 down;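 also: recombinant parasite enzyme with a five histidine tag at its C terminus; test concentration not given here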
# [5] = P. aeruginosa biofilm formation inhibitors, primary screen, strain PAO1, LB-PBS medium, absorbance 600 nm (AID 1176); also: test concentration not given here; settings: P. aeruginosa PAO1 growth/biofilm, A600, 12 h; higher = more signal
# [6] = S. cerevisiae RM11-1a growth modifiers, primary screen, strain RM11-1a, OD600, basal, 24 h (AID 1177); settings: OD600, 24 h, higher = more signal, called active from +8 up or from −8 down;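 also: cultures grown under basal conditions with no added stressor; test concentration not given here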
# [7] = E. coli acrAB mutant growth effects, primary screen, E. coli filamentation inducers, strain DRC39, OD650, 24 h (AID 1178); settings: higher = more signal, called active from +8 up or from −8 down;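 also: growth measured as culture turbidity by optical density at 650 nm; test concentration not given here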
# [8] = E. coli acrAB mutant growth effects, primary screen, E. coli filamentation inducers, strain DRC39, OD650, 48 h (AID 1179);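 also: screen aims at cell division blockers that make cells filament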; settings: E. coli DRC39 delta-acrAB growth, higher = more signal, called active from +8 up or from −8 down
# [9] = RPMI8226 myeloma cell viability, profiling panel, resazurin fluorescence, basal, 24 h, PK04 Diversity Set (AID 1180); settings: higher = more signal;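 also: RPMI8826 multiple myeloma cell line at 5000 cells per well; test concentration not given here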
# [10] = target: E3 ubiquitin-protein ligase XIAP (Homo sapiens) (UniProt P98170); assay: XIAP binders, primary screen, biophysical, small-molecule microarray, fluorescence 635 nm (AID 1181); settings: small-molecule microarray binding, higher = more signal;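 also: score merges 667 nm emission and signal to noise over triplicate slides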
# Chain of E3 ubiquitin-protein ligase XIAP (Homo sapiens) (P98170 whole entry, looked up): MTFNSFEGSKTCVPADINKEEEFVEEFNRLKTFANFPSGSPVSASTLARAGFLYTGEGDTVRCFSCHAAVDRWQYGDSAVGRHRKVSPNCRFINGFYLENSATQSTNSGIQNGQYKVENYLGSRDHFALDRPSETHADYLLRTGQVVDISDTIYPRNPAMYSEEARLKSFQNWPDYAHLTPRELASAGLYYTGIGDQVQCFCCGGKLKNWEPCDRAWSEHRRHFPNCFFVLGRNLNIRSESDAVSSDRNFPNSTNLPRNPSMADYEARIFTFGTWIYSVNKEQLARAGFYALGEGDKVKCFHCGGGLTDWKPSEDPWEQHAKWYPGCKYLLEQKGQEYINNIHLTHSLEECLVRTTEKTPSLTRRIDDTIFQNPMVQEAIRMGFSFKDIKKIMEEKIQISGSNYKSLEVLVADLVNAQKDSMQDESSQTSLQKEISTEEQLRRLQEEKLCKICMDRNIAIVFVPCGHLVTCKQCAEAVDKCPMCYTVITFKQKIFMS
# Chain of Dihydroorotate dehydrogenase (quinone), mitochondrial (Plasmodium falciparum (isolate 3D7)) (Q08210 whole entry, looked up): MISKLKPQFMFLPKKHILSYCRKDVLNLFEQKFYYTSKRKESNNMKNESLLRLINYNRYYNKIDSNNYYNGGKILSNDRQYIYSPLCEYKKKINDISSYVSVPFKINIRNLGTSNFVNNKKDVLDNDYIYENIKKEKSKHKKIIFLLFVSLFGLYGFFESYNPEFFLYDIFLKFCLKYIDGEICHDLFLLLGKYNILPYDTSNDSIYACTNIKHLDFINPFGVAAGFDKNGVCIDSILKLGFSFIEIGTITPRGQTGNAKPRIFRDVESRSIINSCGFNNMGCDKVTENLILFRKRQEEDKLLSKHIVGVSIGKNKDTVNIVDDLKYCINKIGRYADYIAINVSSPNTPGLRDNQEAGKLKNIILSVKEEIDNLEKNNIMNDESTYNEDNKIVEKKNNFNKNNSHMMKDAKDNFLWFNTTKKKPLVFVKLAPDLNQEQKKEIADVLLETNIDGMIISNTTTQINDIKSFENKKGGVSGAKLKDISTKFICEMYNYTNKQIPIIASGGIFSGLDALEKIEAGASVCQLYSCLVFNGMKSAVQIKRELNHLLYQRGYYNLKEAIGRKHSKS
smiles,measurement,setting,value
Cc1ccc(S(=O)(=O)N[C@H]2COC(=O)[C@@H](Cc3ccccc3)NC(=O)[C@@H](C)COC(=O)CC=C[C@@H]2C)cc1,z-score,[1],0.328 and 0.224
same,z-score,[2],-0.207 (inactive) and -0.631 (inactive)
same,z-score,[3],0.0731 (inactive) and -0.209 (inactive)
same,composite z-score,[4],-0.395 (inactive) and -0.412 (inactive)
same,z-score,[5],-0.814 (inactive) and -0.479 (inactive)
same,z-score,[6],0.0658 (inactive) and 0.0386 (inactive)
same,z-score,[7],0.046 (inactive) and -0.0139 (inactive)
same,z-score,[8],-0.479 (inactive) and 0.385 (inactive)
same,z-score,[9],0.0023 and 0.238
same,composite z-score,[10],-0.259 and -0.469
C[N+](C)(C)CCCCNC(=O)[C@H]1C[C@H]2C(=O)N[C@@H](CCCC[N+](C)(C)C)C(=O)N2[C@H]1c1ccc(O)cc1,z-score,[1],-0.168 and 0.0318
same,z-score,[2],0.889 (inactive) and 0.811 (inactive)
same,z-score,[3],-0.531 (inactive) and -0.416 (inactive)
same,composite z-score,[4],-29.8 (active) and -29.4 (active)
same,z-score,[5],0.227 (inactive) and 2.5 (inactive)
same,z-score,[6],0.659 (inactive) and 0.409 (inactive)
same,z-score,[7],0.0769 (inactive) and -0.869 (inactive)
same,z-score,[8],0.0835 (inactive) and -1.41 (inactive)
same,z-score,[9],-0.891 and -1.06
same,composite z-score,[10],0.104 and 0.0015
COC(=O)C1=C(C)N(Cc2ccccc2)C2=C(C(=O)c3ccccc3)[C@H](c3ccccc3)[C@@](O)(C(=O)OC)C(=O)N2[C@@H]1c1ccccc1,z-score,[1],0.291 and 0.302
same,z-score,[2],-1.07 (inactive) and -0.683 (inactive)
same,z-score,[3],-1.34 (inactive) and -0.716 (inactive)
same,composite z-score,[4],0.382 (inactive) and -0.214 (inactive)
same,z-score,[5],0.875 (inactive) and -0.0538 (inactive)
same,z-score,[6],1.27 (inactive) and 0.504 (inactive)
same,z-score,[7],1.17 (inactive) and 0.312 (inactive)
same,z-score,[8],0.592 (inactive) and 0.607 (inactive)
same,z-score,[9],-0.56 and -0.7
same,composite z-score,[10],0.0399 and -0.0118
CO[C@H]1COC(=O)CC=C[C@@H](C)COC(=O)[C@H](CCSC)NC(=O)CC=C[C@@H]1C,z-score,[1],-0.591 and 0.597
same,z-score,[2],-0.92 (inactive) and -2.28 (inactive)
same,z-score,[3],-0.473 (inactive) and 1.67 (inactive)
same,composite z-score,[4],0.177 (inactive) and 0.0636 (inactive)
same,z-score,[5],0.0821 (inactive)
same,z-score,[6],-0.177 (inactive) and -0.642 (inactive)
same,z-score,[7],0.277 (inactive) and 0.719 (inactive)
same,z-score,[8],-1.27 (inactive) and 0.0985 (inactive)
same,z-score,[9],-0.0162 and 1
same,composite z-score,[10],0.266 and 0.0623
C=CCN(Cc1ccccc1)C(=O)C(c1cccs1)N(C(=O)/C=C\C(=O)O)c1c(Cl)cccc1CO (stereo not given),z-score,[1],0.201 and -0.418
same,z-score,[2],-0.0348 (inactive) and -0.539 (inactive)
same,z-score,[3],0.258 (inactive) and -0.385 (inactive)
same,composite z-score,[4],0.607 (inactive) and 1.16 (inactive)
same,z-score,[5],0.165 (inactive) and -0.208 (inactive)
same,z-score,[6],0.0233 (inactive) and -0.276 (inactive)
same,z-score,[7],0.759 (inactive) and 0.391 (inactive)
same,z-score,[8],-1.34 (inactive) and 0.456 (inactive)
same,z-score,[9],-0.124 and -1
same,composite z-score,[10],-0.0172 and -0.359
C=C[C@@H](C)[C@@H](O)c1ccc(O)c2ccccc12,z-score,[1],-0.278 and 0.0891
same,z-score,[2],-14.7 (active) and -15 (active)
same,z-score,[3],-0.938 (inactive) and -1.51 (inactive)
same,composite z-score,[4],-2.38 (inactive) and -3.35 (inactive)
same,z-score,[5],0.814 (inactive) and -0.0697 (inactive)
same,z-score,[6],-0.143 (inactive) and 0.291 (inactive)
same,z-score,[7],0.652 (inactive) and 0.297 (inactive)
same,z-score,[8],0.347 (inactive) and 0.106 (inactive)
same,z-score,[9],-0.777 and -1.42
same,composite z-score,[10],-0.22 and 1.24
C=CCN(CCCC)C(=O)C1N(c2ccc(CCO)cc2)C(=O)C2C(C(=O)O)C3C=CC21O3 (stereo not given),z-score,[1],0.533 and -0.912
same,z-score,[2],-0.539 (inactive) and -0.275 (inactive)
same,z-score,[3],-0.217 (inactive) and -0.801 (inactive)
same,composite z-score,[4],-0.51 (inactive) and -1.02 (inactive)
same,z-score,[5],0.633 (inactive) and 0.276 (inactive)
same,z-score,[6],-0.639 (inactive) and 0.159 (inactive)
same,z-score,[7],0.227 (inactive) and 0.473 (inactive)
same,z-score,[8],-0.248 (inactive) and 0.25 (inactive)
same,z-score,[9],-0.0068 and 0.0215
same,composite z-score,[10],-0.53 and 0.0871
C=CCN(C(=O)C1N(CCOCCO)C(=O)C2C(C(=O)O)C3C=CC21O3)c1ccc(OC)cc1 (stereo not given),z-score,[1],0.0057 and 0.18
same,z-score,[2],-0.174 (inactive) and -0.731 (inactive)
same,z-score,[3],0.267 (inactive) and -0.0413 (inactive)
same,composite z-score,[4],-0.511 (inactive) and -4.53 (inactive)
same,z-score,[5],-0.276 (inactive) and -0.0963 (inactive)
same,z-score,[6],-0.478 (inactive) and -0.298 (inactive)
same,z-score,[7],0.556 (inactive) and 1.24 (inactive)
same,z-score,[8],0.2 (inactive) and 0.638 (inactive)
same,z-score,[9],-0.0424 and 0.0858
same,composite z-score,[10],0.0637 and 0.0264
C[N+](C)(C)CCCCCCNC(=O)[C@@H]1C[C@@H]2C(=O)N[C@@H](CCCC[N+](C)(C)C)C(=O)N2[C@@H]1c1ccc(O)cc1,z-score,[1],0.104 and 0.822
same,z-score,[2],0.292 (inactive) and 0.384 (inactive)
same,z-score,[3],0.436 (inactive) and 0.422 (inactive)
same,composite z-score,[4],-0.792 (inactive) and -0.983 (inactive)
same,z-score,[5],-0.462 (inactive) and 0.0499 (inactive)
same,z-score,[6],1.06 (inactive) and 1.11 (inactive)
same,z-score,[7],0.52 (inactive) and -0.04 (inactive)
same,z-score,[8],0.801 (inactive) and -0.431 (inactive)
same,z-score,[9],0.608 and -0.287
same,composite z-score,[10],-0.277 and -0.227
CC[C@@H]1C(Sc2ccccc2)C(C(=O)O)[C@H](c2ccc(C)cc2)N1S(=O)(=O)c1ccc(C)cc1 (stereo not given in full),z-score,[1],-0.706 and -0.917
same,z-score,[2],-0.28 (inactive) and -1.3 (inactive)
same,z-score,[3],-0.567 (inactive) and 0.0522 (inactive)
same,composite z-score,[4],0.0392 (inactive) and -0.581 (inactive)
same,z-score,[5],0.133 (inactive) and 0.257 (inactive)
same,z-score,[6],-0.112 (inactive) and -1.09 (inactive)
same,z-score,[7],-0.604 (inactive) and -0.627 (inactive)
same,z-score,[8],-0.106 (inactive) and 0.575 (inactive)
same,z-score,[9],-1.17 and -0.637
same,composite z-score,[10],0.287 and 0.382
COC(=O)C1=C(C)N(Cc2ccccc2)[C@]23O[C@](C(=O)OC)(C(=O)N2[C@@H]1c1ccccc1)[C@H]1C(=O)N(c2ccccc2)C(=O)[C@H]13,z-score,[1],0.652 and 1.12
same,z-score,[2],-1.07 (inactive) and -1.3 (inactive)
same,z-score,[3],0.965 (inactive) and -0.165 (inactive)
same,composite z-score,[4],-0.047 (inactive) and -0.335 (inactive)
same,z-score,[5],-0.2 (inactive)
same,z-score,[6],-0.215 (inactive) and 0.133 (inactive)
same,z-score,[7],-0.308 (inactive) and 0.166 (inactive)
same,z-score,[8],-0.306 (inactive) and 0.155 (inactive)
same,z-score,[9],0.709 and 0.102
same,composite z-score,[10],-0.0346 and -0.316
C[C@@H]1CC[C@H]2C(=O)O[C@H](CN=[N+]=[N-])CN2[C@H]1c1ccc(Br)cc1,z-score,[1],-0.528 and 0.231
same,z-score,[2],-3.44 (inactive) and -4.5 (inactive)
same,z-score,[3],-0.586 (inactive) and 0.637 (inactive)
same,composite z-score,[4],0.41 (inactive) and 0.841 (inactive)
same,z-score,[5],1.39 (inactive) and -0.0204 (inactive)
same,z-score,[6],-0.505 (inactive) and 1.67 (inactive)
same,z-score,[7],-0.686 (inactive) and -0.801 (inactive)
same,z-score,[8],-0.633 (inactive) and -1.31 (inactive)
same,z-score,[9],-1.38 and 0.417
same,composite z-score,[10],0.0871 and 0.277
C[N+](C)(C)CCCCCCNC(=O)[C@H]1C[C@H]2C(=O)N[C@@H](CCCC[N+](C)(C)C)C(=O)N2[C@H]1c1cccc(OCCO)c1,z-score,[1],-0.402 and -0.0872
same,z-score,[2],-0.255 (inactive) and 0.763 (inactive)
same,z-score,[3],0.737 (inactive) and -0.541 (inactive)
same,composite z-score,[4],-2.69 (inactive) and -1.29 (inactive)
same,z-score,[5],-0.366 (inactive) and 0.146 (inactive)
same,z-score,[6],0.297 (inactive) and 1.2 (inactive)
same,z-score,[7],1.04 (inactive) and -0.0715 (inactive)
same,z-score,[8],1.47 (inactive) and -0.451 (inactive)
same,z-score,[9],0.455 and -1.29
same,composite z-score,[10],-0.0553 and -0.0559
CC(C)[Si]1(C(C)C)OCc2cc(C3CC3)nc(CCc3ccccc3)c21,z-score,[1],0.983 and 1.3
same,z-score,[2],1.04 (inactive) and 0.427 (inactive)
same,z-score,[3],0.905 (inactive) and 0.656 (inactive)
same,composite z-score,[4],-0.092 (inactive) and -0.377 (inactive)
same,z-score,[5],0.338 (inactive) and 0.35 (inactive)
same,z-score,[6],0.534 (inactive) and 0.156 (inactive)
same,z-score,[7],0.428 (inactive) and -0.615 (inactive)
same,z-score,[8],0.26 (inactive) and -0.173 (inactive)
same,z-score,[9],0.635 and 0.355
same,composite z-score,[10],0.321 and -0.305

# From PubChem BioAssay
